# Experimental data: PMC5540273 (PLoS ONE, 2017)
# Experiments:
# Conditions in all cases: concentration: 1 μM, replicates: in singlicate; n = 1
# TAOK2 = tested on: TAOK2
# TAOK3 = tested on: TAOK3
# TBK1 = tested on: TBK1
# TEC = tested on: TEC
# TESK1 = tested on: TESK1
# TGFBR1 = tested on: TGFBR1
# TGFBR2 = tested on: TGFBR2
# TIE1 = tested on: TIE1
# TIE2 = tested on: T1, TIE2
# T1 construct: gene TEK
# TLK1 = tested on: TLK1
# 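Also: KINOMEscan kinase panel screen.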
Structure (SMILES),%Inh (TAOK2) [%],%Inh (TAOK3) [%],%Inh (TBK1) [%],%Inh (TEC) [%],%Inh (TESK1) [%],%Inh (TGFBR1) [%],%Inh (TGFBR2) [%],%Inh (TIE1) [%],%Inh (TIE2) [%],%Inh (TLK1) [%]
Fc1ccc(-c2nn3c(OCC(F)(F)F)cccc3c2-c2ccncc2)cc1 [GW514784],0,0,0,0,13,39,55,0,0,0
O=c1cc(N2CCOCC2)nc2n(Cc3cccc(F)c3)ccn12 [GSK2297430],0,0,0,0,19,0,13,7,0,6
Fc1ccc(-c2ncn(CCCN3CCOCC3)c2-c2ccccn2)cc1 [SB-211742],5,0,21,0,0,52,6,0,27,0
O=C(Nc1n[nH]c2cc(-c3cccc(F)c3)ccc12)C1CC1 [SB-735464],32,8,10,0,17,5,0,0,16,16
Cc1cn2c(=O)cc(N3CCOCC3)nc2n1Cc1cccc(Cl)c1Cl [GSK2334006],0,0,0,12,17,15,0,50,19,17
NS(=O)(=O)c1cccc(-c2ccc3nccc(-c4cccc(S(N)(=O)=O)c4)c3c2)c1 [GW867253],31,6,15,0,7,0,0,5,0,3
NCC(NC(=O)c1cc(-c2cn[nH]c2)c(-c2ccnc3[nH]ccc23)s1)c1ccccc1.O=C(O)C(F)(F)F.O=C(O)C(F)(F)F (stereo not shown) [GSK1325775],40,40,20,1,18,4,0,6,0,5
O=c1cc(N2CCOCC2)nc2n(Cc3cccc(Cl)c3Cl)c(C3CC3)nn12 [GSK2358994],0,0,26,13,14,0,10,0,0,25
COc1cc(Nc2nccc(N3CCC(NC(=O)c4cccc(NC(C)=O)c4)C3)n2)cc(OC)c1OC (stereo not shown) [GSK1379754],0,0,17,0,15,0,0,61,0,0
COc1ccc(Nc2nccc(N3CCC(NC(=O)Nc4cc(C)ccc4C)C3)n2)cc1 (stereo not shown) [GSK1379741],0,0,0,20,14,0,0,0,0,0
COc1ccc(CNC(=O)NC2CCN(c3ccnc(Nc4ccc(OC)cc4)n3)C2)cc1 (stereo not shown) [GSK1379727],7,0,0,0,16,38,0,17,0,0
NS(=O)(=O)c1cccc(-c2ccc3ncc(N4CCOCC4)nc3c2)c1 [GSK1535721],0,4,17,18,0,6,0,0,0,9
Cn1cc(-c2ccc3c(c2)CCN3C(=O)Cc2ccccc2Cl)c2c(N)ncnc21 [GSK2608885],0,47,14,100,43,8,23,96,97.4,29
Nc1nc(-c2ccc3c(N)n[nH]c3c2)cc(N2CCCC2)n1 [GSK2227430],0,0,18,0,2,0,0,0,0,3
O=c1cc(N2CCOCC2)nc2n(Cc3cccc(C(F)(F)F)c3)ccn12 [GSK2297543],0,0,24,0,18,0,0,0,0,12
COc1cc2c(cc1OCCN1CCN(C)CC1)ncc1c3ccc(C#N)cc3[nH]c21,13,0,83,0,0,0,0,0,6,37
